An excerpt weighted towards active compounds, which were near 5.4% of everything screened.
DAX1 inh: DAX1 (NR0B1) inhibitors, primary screen, cell-based, HEK293, Gal4-DAX1, luciferase luminescence. actives 0.99% (n = 340,000). HEK293 Gal4-DAX1 luciferase reporter. inhibition, % at 6.75 µM. AID 504766, 2011. Nuclear receptor subfamily 0 group B member 1 (Homo sapiens), P51843;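 active = inhibition above the mean over all tested compounds plus 3 SD, cut at about 4.2% in these data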;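 note: inhibition shows as a rise in luminescence from relieved DAX1 repression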
HSF1 inh: HSF1 inhibitors in luciferase reporter cells, primary screen, cell-based, NIH3T3, luminescence; NIH3T3-HGL HSE-luciferase, MG132-induced, luminescence 8 h; stronger effect = lower value; activity change, negative = inhibition, % at 7.5 µM (by protocol); actives 0.77% (n = 300,000);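 active = more than half of replicate wells show activity change below -50%, luminescence cut by over half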;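 note: luciferase reports HSF-1 transcriptional activity via heat shock element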
AHR act: AHR activators, primary screen, cell-based, luminescence, luciferase reporter, human; AHR-responsive luciferase reporter cells; activation, % at 5 µM; actives 2.5% (n = 320,000); AID 2796, 2010; in the data active = activation above about 47%
GAA850 FXN act: FXN promoter activators, primary screen, cell-based, luciferase luminescence, HEK293 lucGAA850. HEK293 lucGAA850 FXN promoter luciferase reporter, 24 h; percent of 10 µM SAHA response. activation, % at 6 µM. actives 0.56% (n = 360,000). AID 540364, 2011;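 active = activation above the average of all compounds screened plus 3 SD, cutoff fixed separately per campaign, cut at about 7.5% in these data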
HSF-1 act: HSF-1 activators, primary screen, NIH3T3-HGL cells, MG132 stress, luminescence, single point. NIH3T3-HGL HSF-1 luciferase reporter, 8 h; 100% = twice DMSO control signal. activation, % at 9 µM. actives 1.7% (n = 300,000). AID 504408, 2011;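 active = mean replicate activation of at least 50% with a set share of replicates each reaching 50%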
Numbers stand for hits; i = inactive; nt = no result shown.

SMILES | DAX1 inh | HSF1 inh | AHR act | GAA850 FXN act | HSF-1 act
CCOC(=O)c1c(C)[nH]c(C(=O)OCC(=O)Nc2sccc2C(N)=O)c1C | i | -75 | 53 | i | i
CC(CC(=O)NCCc1ccc(Cl)cc1)S(=O)(=O)c1ccc2c(c1)NC(=O)CO2 (stereo not given) | i | i | i | i | i
Cc1ccc(Oc2nc3ccccn3c(=O)c2/C=C(\C#N)C(=O)Nc2c(C)n(C)n(-c3ccccc3)c2=O)c(C)c1 | i | i | i | i | i
CCN(CC)S(=O)(=O)c1ccc(S(=O)(=O)N2CCN(CCC#N)CC2)cc1 | i | i | i | i | i
CCc1ccc(C(=O)N/N=C(\C)c2ccncc2)s1 | i | -73.7 | i | i | i
COc1cc(OC)c(S(=O)(=O)NC(C)C)cc1C(=O)O | i | i | i | i | i
CCN(C(=O)COC(=O)C1CCN(S(=O)(=O)c2cccs2)CC1)c1ccccc1 | i | i | i | i | i
O=C(NC1=NCCS1)c1sc2ccccc2c1Cl | i | i | i | i | i
CCOc1ccccc1NC(=S)NCc1ccco1 | i | i | i | i | 52
CSc1nc(O)c(C(c2ccc(OC(C)C)cc2)c2c(O)nc(SC)[nH]c2=O)c(=O)[nH]1 | i | i | i | i | i
S=C(c1ccc(-c2ccc(Cl)cc2)o1)N1CCCCC1 | 4.8 | i | i | i | 101
Cc1ccc(C)c(N(CC(=O)NC2CCCC2)C(=O)CCC(=O)Nc2cc(C)on2)c1 | i | i | i | i | i
COc1ccc(-c2noc(-c3ccc4c(c3)OCO4)n2)cc1 | i | i | i | i | i
COc1cccc(NC(=S)N(CCC(C)C)C2CCN(C(C)=O)CC2)c1 | i | -76 | i | i | i
C=C(C)CNC(=O)c1ccc2nc(Cc3ccc(OC)cc3)oc2c1 | 6.3 | i | i | i | i
CS(=O)(=O)N1N=C(c2ccc(Br)cc2)CC1c1ccc2c(c1)OCO2 (stereo not given) | i | i | i | 12 | 77
COCOc1cccc(CN2CCC2(C)C(=O)Nc2cc(OC)ccc2OC)c1 (stereo not given) | nt | nt | nt | i | nt
O=[N+]([O-])c1ccc2c(c1)-c1ccccc1C2O (stereo not given) | i | nt | nt | i | nt
CCCCCCN(C(=O)CCCCCN1C(=O)NC(c2ccc(-c3ccccc3)cc2)C(C(=O)OCc2ccccc2)=C1C)C(C(=O)NCCCC)c1ccc(OCC(=O)OC)c(C(=O)OC)c1 (stereo not given) | nt | i | i | nt | i
O=C1CC(c2ccccc2)n2nc(NC(=O)c3ccccc3)nc2N1 (stereo not given) | i | i | i | i | 64
COc1ccc([C@H]2C[C@@H](n3cc(-c4ccc(F)cc4)nn3)[C@H](O)CN2CC2CCCCC2)cc1 | i | nt | nt | i | nt
COc1ccc(CNC(=O)c2ccc(Cn3cc(Br)cn3)o2)cc1 | i | i | i | i | i
CCN(C(=O)CSc1nnc(-c2ccccc2Cl)n1N)c1c(N)n(Cc2ccccc2)c(=O)[nH]c1=O | i | nt | nt | i | nt
c1ccc2c(-c3cn4ccccc4n3)c[nH]c2c1 | nt | i | 53.8 | nt | i
Cc1nn(-c2ccccc2)c(NC(=O)c2cccs2)c(-c2ccccc2)c1=O | i | i | i | i | i
SMILES | DAX1 inh | HSF1 inh | AHR act | GAA850 FXN act | HSF-1 act
Cc1ccc(Sc2ncnc3onc(C)c23)cc1 | i | nt | i | i | nt
Cc1cc(C(=O)COC(=O)c2ccc3c(c2)OCO3)c(C)n1Cc1cccs1 | i | i | i | i | i
COc1ccc(C(=O)C[n+]2cc(Br)cc3ccccc32)cc1[N+](=O)[O-] | i | i | 71 | i | i
COc1cccc(N2CCN(C(=O)c3oc4ccccc4c3NC(=O)CCc3cc(OC)no3)CC2)c1 | i | i | i | i | i
CCc1cccc(CC)c1NC(=O)C1SC(=Nc2ccccc2C)C(c2nc3ccccc3s2)=C1N (stereo not given) | i | i | 54 | i | i
Cc1nc(-c2ccccc2)sc1-c1n[nH]c(=S)n1C | i | i | 93.5 | i | i
CCN1CCN(c2cc(C)c3cc(NC(=S)N4CCCC(C)C4)ccc3n2)CC1 (stereo not given) | i | -79 | i | i | i
Cc1cc2occ(CC(=O)NCc3cccs3)c2cc1C(C)C | i | i | i | i | 62.1
COc1ccc(CCN2C(=O)CCC2(C)C(=O)NC2CCCC2)cc1OC (stereo not given) | i | i | i | i | i
O=S1(=O)N=C(Nc2nc3c(s2)CCCC3)c2ccccc21 | i | nt | 57.1 | i | nt
Fc1ccccc1-c1cc2ncccc2cn1 | i | nt | 67 | i | nt
O=C(CN1CCN(Cc2ccccc2)CC1)N1N=CCC1c1ccccc1 (stereo not given) | 4.8 | i | i | i | i
Clc1cccc(CN2CCCCCCC2)c1Cl | i | i | i | i | i
Cc1cc(C)c2cc(CN(CCO)C(=O)Nc3ccc(F)cc3)c(=O)[nH]c2c1 | i | i | i | i | i
O=C(Nc1ccc2c(c1)CCC2)c1cnc(Cl)c(Cl)c1 | i | i | i | i | 58
CC1=NN(C(N)=S)C(=O)C1N=Nc1ccc(C)c(Br)c1 (stereo not given) | i | i | 58 | i | i
COC(=O)Nc1ccc(S(=O)(=O)N2CCC(C(=O)N3CCCC(C)C3)CC2)cc1 (stereo not given) | i | i | i | i | 69
CCOC(=O)N1CCC(N2Cc3cccc(C(=O)Nc4ccccc4OC)c3C2=O)CC1 | i | i | i | i | i
CCOC(=O)/C=C(C)\C=C\c1c[nH]c2ccccc12 | i | i | 53 | i | i
Cc1cc(C)cc(C(=O)Nc2cccc(NC(=O)c3ccco3)c2)c1 | i | i | nt | i | i
CCCOc1ccc(OCCSc2ncccn2)cc1 | i | i | i | i | 72
COc1cccc(N=CC2=C(O)CC(C)(C)CC2=O)c1 | i | i | i | i | 87
O=[N+]([O-])c1ccccc1/C=C/C=N/n1c(-c2ccccc2)n[nH]c1=S | i | i | i | i | i
CCOc1ccc(-c2nc(CSc3nnc(N)s3)cs2)cc1OC | i | i | i | i | i
Nc1nc(Cl)nc2ccc(Br)cc12 | i | i | 59 | i | i
SMILES | DAX1 inh | HSF1 inh | AHR act | GAA850 FXN act | HSF-1 act
Cc1sc2ncn(CC(=O)NCCCC(=O)Nc3ccc(C(C)C)cc3)c(=O)c2c1C | i | i | i | i | i
Nc1nc(F)nc2c1ncn2[C@@H]1O[C@H](CO)[C@@H](O)[C@H]1O | i | -55.9 | i | i | i
O=S(=O)(c1ccc(Cl)cc1)N1CCCC(C(F)(F)F)C1 (stereo not given) | i | i | i | i | i
COc1cccc(-n2c(SCC(=O)NCC3CCCO3)nc3c(c2=O)SCC3)c1 (stereo not given) | i | -72 | i | i | i
COc1ccc(C(=O)Nc2nnc(Cc3cccs3)s2)cc1OC | i | i | 78 | i | i
O=[N+]([O-])c1cc([N+](=O)[O-])c(Oc2c(F)cccc2F)cc1NN1CCCCC1 | i | i | i | i | 62
CCOC(=O)c1ccc(NC(=O)COc2ccccc2CNCCc2ccccc2)cc1 | i | i | 50 | i | i
O=C(NC1CCCCCC1)c1ccc(=O)n(Cc2ccccc2)n1 | 4.5 | i | i | i | i
Cn1c(C(=O)NCC2CCCO2)cc2c(=O)n(C)c3ccccc3c21 (stereo not given) | i | i | 49 | i | i
COc1ccc2c(c1)[nH]c1c(=O)n(N)cnc12 | 5.7 | i | i | i | i
O=C(Nc1cc(Cl)ccc1-n1cncn1)c1cc(F)cc(F)c1 | i | i | i | i | i
COc1cc(N)c(Cl)cc1C(=O)OCC(=O)N1CCCC1 | i | i | i | i | i
